# Values quoted from earlier work in PubChem BioAssay AID977611.
# Out of some 3,900 compounds screened, about 3,900 (100%) were called active. No cut-off is given here; in the data, nearly all actives have Kd up to about 4200 µM. The set was probably picked from earlier hits. Some of the results follow. Where a SMILES comes first, the peptide text is derived from it. Non-standard residues stand in square brackets, D forms with d. Square brackets hold non-standard residues; d marks the D form. Residues, ends and D or L forms follow the SMILES beside them. Peptide text beside a SMILES is read from it. [ ]: non-standard residue; d: D form. Orn(CH(NH2)2) = NC(N)NCCC[C@H](N)C(=O)O
# Test: PubChem AID 977611
# Conditions: PDB protein-ligand complexes, literature Kd
molecule,measurement,setting,value
CN(C)c1ccc(C(c2ccc(N(C)C)cc2)c2ccc(N(C)C)cc2)cc1,Kd,"protein: Putative regulatory protein, PDB entry 3vw1",21.2 µM (active)
CN(C)c1ccc(C(c2ccc(O)cc2)c2ccc(N(C)C)cc2)cc1,Kd,"protein: Immunoglobulin lambda variable domain L5(L89S), PDB entry 4k3h",0.14 µM (active)
Nc1ccc2[nH]c(=O)c3ccccc3c2c1,Kd,"protein: Putative ADP-ribosyltransferase Certhrax, PDB entry 4fk7",5.8 µM (active)
Nc1ncnc2c1ncn2[C@@H]1O[C@H](CO[P+](O)(O)O[P+](O)(O)N[P+](O)(O)O)[C@@H](O)[C@H]1O,Kd,"protein: INOSITOL-PENTAKISPHOSPHATE 2-KINASE, PDB entry 4axd",37 µM (active)
same,Kd,"protein: N-acetylhexosamine 1-phosphate kinase NahK, PDB entry 4ock",8.3 µM (active)
same,Kd,"protein: N-acetylhexosamine 1-phosphate kinase NahK, PDB entry 4ocv",8.3 µM (active)
same,Kd,"protein: Osmolarity sensor protein EnvZ, Histidine kinase, PDB entry 4kp4",6.8 µM (active)
Nc1ncnc2c1ncn2[C@@H]1O[C@H](CO[P+](O)(O)OS(O)(O)O)[C@@H](O)[C@H]1O,Kd,"protein: Adenylyl-sulfate kinase 1, chloroplastic, PDB entry 4fxp",80.4 µM (active)
Nc1ncnc2c1ncn2[C@@H]1O[C@H](CO[P+](O)(O)O)[C@@H](O)[C@H]1O[C@H]1O[C@H](CO[P+](O)(O)O)[C@@H](O)[C@H]1O,Kd,"protein: E3 ubiquitin-protein ligase RNF146 RNF146(RING-WWE), PDB entry 4qpl",0.039 µM (active)
Nc1ncnc2c1ncn2[C@@H]1O[C@H](CO)[C@@H](O[P+](O)(O)OC[C@H]2O[C@@H](n3ccc(=O)[nH]c3=O)[C@H](O)[C@@H]2O)[C@H]1O,Kd,"protein: Poly(A) RNA polymerase protein cid1, PDB entry 4nku",21.3 µM (active)
Nc1ncnc2c1ncn2[C@@H]1O[C@H](CO[P+](O)(O)O[P+](O)(O)OC[C@H]2O[C@H](O)[C@H](O)[C@@H]2O)[C@@H](O)[C@H]1O,Kd,"protein: Poly [ADP-ribose] polymerase 14 MACRO DOMAIN 1, PDB entry 3q6z",192 µM (active)
same,Kd,"protein: Poly [ADP-ribose] polymerase 14 MACRO DOMAIN 1 and 2, PDB entry 3vfq",6.4 µM (active)
same,Kd,"protein: Poly [ADP-ribose] polymerase 14 MACRO DOMAIN 2, PDB entry 3q71",6 µM (active)
same,Kd,"protein: Poly [ADP-ribose] polymerase 14 MACRO DOMAIN 3, PDB entry 4abk",1.9 µM (active)
Nc1ncnc2c1ncn2[C@@H]1O[C@H](CO[P+](O)(O)O[P+](O)(O)O[P+](O)(O)O)[C@@H](O)[C@H]1O,Kd,"protein: ADENYLATE CYCLASE TYPE 10, PDB entry 4usw",2030 µM (active)
same,Kd,"protein: Chaperone protein DnaK (N432M,Q433G,S434G mutation), PDB entry 4jn4",1.38 µM (active)
same,Kd,"protein: Hsp70 CHAPERONE DnaK (N432M,Q433G,S434G mutation), PDB entry 4jne",1.38 µM (active)
same,Kd,"protein: Nitrogen regulatory protein P-II hmGlnK2, PDB entry 4ozn",4 µM (active)
same,Kd,"protein: Protein hfq, PDB entry 3qo3",0.125 µM (active)
same,Kd,"protein: Walker B/D-loop D645N, D651A double mutant rat TAP1-NBD, PDB entry 4k8o",170 µM (active)
NC(=O)C1=CN([C@H]2O[C@H](CO[P+](O)(O)O[P+](O)(O)OC[C@H]3O[C@@H](n4cnc5c(N)ncnc54)[C@H](O)[C@@H]3O)[C@@H](O)[C@H]2O)C=CC1,Kd,"protein: Redox-sensing transcriptional repressor rex, PDB entry 3wgg",39.9 µM (active)
Nc1ncnc2c1ncn2[C@@H]1O[C@H](CO[P+](O)(O)O[P+](O)(O)O[P+](O)(O)O[P+](O)(O)O[P+](O)(O)OC[C@H]2O[C@@H](n3cnc4c(N)ncnc43)[C@H](O)[C@@H]2O)[C@@H](O)[C@H]1O,Kd,"protein: Adenylate kinase, PDB entry 4w5j",0.057 µM (active)
CC(=O)N1CCC[C@H]1C(=O)N[C@@H](Cc1c[nH]c2ccccc12)C(=O)N[C@@H](C)C(=O)N[C@H](C(=O)N[C@@H](CS)C(=O)N[C@@H](CC(=O)O)C(=O)N[C@@H](CO)C(N)=O)[C@@H](C)O,Kd,"protein: Thiol:disulfide interchange protein DsbAC30S, PDB entry 4od7",8.3 µM (active)
C[C@H](NC(=O)[C@H](Cc1c[nH]c2ccccc12)NC(=O)[C@H](CC(N)=O)NC(=O)[C@@H](N)CC(N)=O)C(=O)N[C@@H](CC(=O)O)C(=O)N[C@@H](Cc1ccccc1)C(=O)N[C@@H](CO)C(=O)N[C@@H](CO)C(=O)N[C@H](C(=O)N[C@@H](Cc1c[nH]c2ccccc12)C(=O)N1CCC[C@H]1C(=O)O)[C@@H](C)O (H-NNWADFSSTWP-OH),Kd,"protein: Adaptor protein complex AP-2, subunit beta-1, PDB entry 3hs9",0.49 µM (active)
H-PHGGSWGQP-OH,Kd,"protein: POM2 Fab, PDB entry 4j8r",0.02 µM (active)
H-PDVSSSTA-OH,Kd,"protein: Speckle-type POZ protein, SPOPMATH, PDB entry 3ivq",76.1 µM (active)
C[C@H](NC(=O)[C@H](Cc1c[nH]c2ccccc12)NC(=O)[C@H](CC(N)=O)NC(=O)[C@H](CC(N)=O)NC(=O)[C@@H]1CCCN1)C(=O)N[C@@H](CC(=O)O)C(=O)N[C@@H](Cc1ccccc1)C(=O)N[C@@H](CO)C(=O)N[C@@H](CO)C(=O)N[C@H](C(=O)N[C@@H](Cc1c[nH]c2ccccc12)C(=O)N1CCC[C@H]1C(=O)O)[C@@H](C)O (H-PNNWADFSSTWP-OH),Kd,"protein: Adaptor protein complex AP-2, alpha 2 subunit, PDB entry 3hs8",5 µM (active)
NCCCC[C@H](NC(=O)[C@H](CO)NC(=O)[C@@H]1CCCN1)C(=O)N[C@@H](CCCCN)C(=O)N[C@@H](CCCNC(N)N)C(=O)N[C@@H](CCCCN)C(=O)N[C@@H](CCCNC(N)N)C(=O)N[C@@H](CO)C(=O)N[C@@H](CCCNC(N)N)C(=O)N[C@@H](Cc1c[nH]c2ccccc12)C(=O)N[C@@H](CC(N)=O)C(=O)N[C@@H](CCC(N)=O)C(=O)N[C@@H](CC(=O)O)C(=O)O (H-PSKK[Orn(CH(NH2)2)]K[Orn(CH(NH2)2)]S[Orn(CH(NH2)2)]WNQD-OH),Kd,"protein: the C-terminal RRM (RRM3) of human U2AF65, PDB entry 1opi",0.05 µM (active)
H-PDWDFN-NH2,Kd,"protein: AP-1 COMPLEX SUBUNIT GAMMA-LIKE 2, PDB entry 3zhf",120 µM (active)
CCCCCCCC(=O)OC[C@H](CO[P+](O)(O)OC[C@H](N)C(=O)O)OC(=O)CCCCCCC,Kd,"protein: Matrix protein p17, PDB entry 2lyb",35 µM (active)
CCCCCCCC(=O)OC[C@H](CO[P+](O)(O)OCC[N+](C)(C)C)OC(=O)CCCCCCC,Kd,"protein: Matrix protein p17, PDB entry 2lya",65 µM (active)
CC(C)C[C@H](CNC(=O)c1ccncc1)Cc1ccc2c(c1C(=O)O)OCO2,Kd,"protein: HIV INTEGRASE, PDB entry 4cj4",432 µM (active)
CC(C)C[C@H](CNC(=O)CCCN)Cc1ccc2c(c1C(=O)O)OCO2,Kd,"protein: HIV integrase, PDB entry 4ck3",268 µM (active)
CC(C)C[C@H](CNC(=O)c1cccnc1)Cc1ccc2c(c1C(=O)O)OCO2,Kd,"protein: HIV integrase, PDB entry 4cjp",481 µM (active)
CC(C)C[C@H](CNC(=O)Cc1c[nH]c2ccccc12)Cc1ccc2c(c1C(=O)O)OCO2,Kd,"protein: HIV integrase, PDB entry 4cjq",256 µM (active)
NC(=O)CC[C@H](NC(=O)c1ccc(O[C@@H]2O[C@H](CO)[C@H](O)[C@H](O)[C@H]2O)cc1)C(=O)N[C@@H](CCCNC(N)N)C(=O)N[C@@H](CO)C(N)=O,Kd,"protein: PA-I galactophilic lectin, PDB entry 4lkd",4.5 µM (active)
NCCCC[C@H](NC(=O)[C@H](Cc1c[nH]c2ccccc12)NC(=O)c1ccc(O[C@@H]2O[C@H](CO)[C@H](O)[C@H](O)[C@H]2O)cc1)C(=O)N[C@@H](Cc1ccc(O)cc1)C(N)=O,Kd,"protein: PA-I galactophilic lectin, PDB entry 4lkf",4.3 µM (active)
NC(=O)CNC(=O)[C@H](Cc1c[nH]c2ccccc12)NC(=O)c1ccc(O[C@@H]2O[C@H](CO)[C@H](O)[C@H](O)[C@H]2O)cc1,Kd,"protein: PA-I galactophilic lectin, PDB entry 4lke",4.3 µM (active)
CC[C@H](C)[C@H](NC(=O)[C@@H]1CCCN1C(=O)[C@H](CCCNC(N)N)NC(=O)[C@@H]1CCCN1C(=O)[C@@H]1CCCN1)C(=O)N[C@@H](Cc1ccc(O)cc1)C(=O)N[C@@H](CC(N)=O)C(=O)O (H-PP[Orn(CH(NH2)2)]PIYN-OH),Kd,"protein: Chaperone protein DnaK, PDB entry 4ezq",6.3 µM (active)
CC[C@H](C)[C@H](NC(=O)[C@@H](NC(=O)[C@@H]1CCCN1C(=O)[C@H](CCCNC(N)N)NC(=O)[C@H](CCCNC(N)N)NC(=O)[C@@H]1CCCN1)C(C)C)C(=O)N[C@@H](CCSC)C(=O)N[C@@H](CCCNC(N)N)C(N)=O (H-P[Orn(CH(NH2)2)][Orn(CH(NH2)2)]PVIM[Orn(CH(NH2)2)]-NH2),Kd,"protein: Chaperone protein DnaK, PDB entry 4ezt",7.4 µM (active)
CC[C@H](C)[C@H](NC(=O)[C@H](CO)NC(=O)[C@H](CCCCN)NC(=O)[C@@H](NC(=O)[C@H](Cc1cnc[nH]1)NC(=O)[C@H](CCC(=O)O)NC(=O)[C@@H]1CCCN1C(=O)[C@H](CCCNC(N)N)NC(=O)[C@@H]1CCCN1C(=O)[C@H](C)NC(=O)[C@@H](NC(=O)[C@@H](NC(=O)[C@@H]1CCCN1C(=O)[C@@H]1CCCN1)C(C)C)[C@@H](C)CC)[C@@H](C)O)C(=O)N[C@@H](Cc1ccc(O)cc1)C(=O)N[C@H](C(=O)N[C@@H](CCCNC(N)N)C(=O)N[C@@H](CO)C(=O)O)[C@@H](C)O (H-PPVIAP[Orn(CH(NH2)2)]PEHTKSIYT[Orn(CH(NH2)2)]S-OH),Kd,"protein: the SH3 Domain of ?PIX, PDB entry 2df6",1.05 µM (active)
CC(C)C[C@H](NC(=O)[C@H](Cc1ccc(O)cc1)NC(=O)[C@@H]1CCCN1C(=O)[C@@H]1CCCN1)C(=O)N1CCC[C@H]1C(=O)N[C@@H](CCCNC(N)N)C(=O)N1CCC[C@H]1C(=O)N[C@@H](CCCNC(N)N)C(=O)O (H-PPYLP[Orn(CH(NH2)2)]P[Orn(CH(NH2)2)]-OH),Kd,"protein: Chaperone protein DnaK, PDB entry 4ezo",0.3 µM (active)
CC[C@H](C)[C@H](NC(=O)[C@@H]1CCCN1C(=O)[C@H](CCC(=O)O)NC(=O)[C@H](Cc1ccc(O)cc1)NC(=O)[C@H](CC(=O)O)NC(=O)[C@@H]1CCCN1C(=O)[C@H](CC(N)=O)NC(=O)[C@@H]1CCCN1C(=O)[C@@H](NC(=O)[C@@H]1CCCN1C(=O)[C@@H]1CCCN1)C(C)C)C(=O)N[C@H](C=O)CCCNC(N)N (H-PPVPNPDYEPI[Orn(CH(NH2)2)]-aldehyde),Kd,"protein: Epidermal growth factor receptor kinase substrate 8-like protein 1 SH3 domain, PDB entry 2rol",24 µM (active)
H-ARYGVSNTSINRK-OH,Kd,"protein: Protein HTP-1 P84L, PDB entry 4tzq",0.3 µM (active)
same,Kd,"protein: Protein HTP-2, PDB entry 4tzm",0.2 µM (active)
H-ATGSARSEGY-OH,Kd,"protein: WD repeat-containing protein 5, WDR5, PDB entry 4ewr",0.541 µM (active)
O=C(CCS)N1CCC(O)(c2ccc(Cl)c(C(F)(F)F)c2)CC1,Kd,"protein: CREB-binding protein, PDB entry 4i9o",1.9 µM (active)
H-SWVYSPLHYSA-OH,Kd,"protein: Talin FERM F3 domain, PDB entry 1y19",0.17 µM (active)
CC(C)C[C@H](NC(=O)CNC(=O)[C@H](CCCNC(N)N)NC(=O)[C@@H](N)CO)C(=O)N[C@@H](CCC(=O)O)C(=O)N[C@H](C(=O)N[C@@H](CO)C(=O)N[C@@H](Cc1cnc[nH]1)C(=O)N[C@@H](CCCNC(N)N)C(=O)N[C@@H](CC(C)C)C(=O)N[C@@H](C)C(=O)N1CCC[C@H]1C(=O)N[C@@H](Cc1c[nH]c2ccccc12)C(=O)O)C(C)C (H-S[Orn(CH(NH2)2)]GLEVSH[Orn(CH(NH2)2)]LAPW-OH),Kd,"protein: Telomeric repeat-binding factor 2, PDB entry 4m7c",0.75 µM (active)
CSCC[C@H](N)C(=O)N1CCC[C@H]1C(=O)N1CCC[C@H]1C(=O)N[C@H](C(=O)N[C@@H](CC(C)C)C(=O)N1CCC[C@H]1C(=O)N[C@@H](Cc1cnc[nH]1)C(=O)N[C@@H](CCCNC(N)N)C(=O)N[C@@H](CC(=O)O)C(=O)N[C@@H](Cc1c[nH]c2ccccc12)C(=O)O)[C@@H](C)O (H-MPPTLPH[Orn(CH(NH2)2)]DW-OH),Kd,"protein: Peroxisomal membrane protein PAS20 (SH3 domain), PDB entry 1n5z",44 µM (active)
CC(C)C[C@H](NC(=O)[C@H](Cc1cnc[nH]1)NC(=O)[C@H](CCC(=O)O)NC(=O)[C@H](Cc1c[nH]c2ccccc12)NC(=O)[C@@H](NC(=O)[C@H](Cc1ccc(O)cc1)NC(=O)[C@@H](NC(=O)[C@H](C)NC(=O)[C@@H](N)CC(=O)O)[C@@H](C)O)[C@@H](C)O)C(=O)N[C@@H](C)C(=O)N[C@@H](Cc1c[nH]c2ccccc12)C(=O)N1CCC[C@H]1C(=O)O,Kd,"protein: The human ?-aminobutyric acid type A (GABAA), PDB entry 3d32",0.354 µM (active)
